Assay results from PubChem BioAssay AID463173 (ICCB-Longwood Screening Facility, Harvard Medical School, 2010).
Among all 52,000 compounds or so, about 4,300 (8.3%) were called active. The sample holds actives, similar compounds and a random draw of the others, so the mix is not that of the screen. No stated cut-off is given here; in the data, active means survival mostly below about 52% (no sharp cut-off); inactive means mostly above about 56%.

Tested on: DeltatarO mutant
Test: growth inhibition of S. aureus wild type versus tarO mutant, primary screen, teichoic acid synthesis inhibitors, RN4220, OD600 (AID 463173)
Settings: OD600, 18 h, hits give low values, screened at 18.75 µg/mL (by protocol)

Q: Which survival does the source give for `COc1cccc(-n2c(-c3ccco3)nc3c(cnn3-c3ccc(Cl)cc3)c2=O)c1` here?
A: 113% (inactive)

Q: With `COc1ccc(NC(=O)c2ccco2)cc1NC(=O)c1ccc(C)c(C)c1` as the compound, how does the survival read?
A: 49% (active)

Q: Which survival does the source give for `CCc1cccc(C)c1Nc1c(-c2cccs2)nc2ncccn12` here?
A: 73% (inactive)

Q: How did the survival turn out when `Cc1cc(C)c(NC(=O)C2CCN(c3nc4ccccc4[nH]3)CC2)c(C)c1` was run?
A: 102% (inactive)

Q: With `CC(C)c1nnc(NC(=O)c2nc(SCc3ccc(F)cc3)ncc2Cl)s1` as the compound, how does the survival read?
A: 24% (active)

Q: How did the survival turn out when `Cc1c(Cl)cccc1NC(=O)CCN1C(=O)c2ccccc2Sc2ncccc21` was run?
A: 78% (inactive)

Q: `CC(Oc1ccccc1F)C(=O)N1CCC(c2nc3ccccc3o2)CC1` (stereo unspecified) was tested. Which survival did it give?
A: -1% (active)

Q: `CCc1ccc(NC(=O)Cn2ccn(Cc3ccccc3OC)c(=O)c2=O)cc1` was tested. Which survival did it give?
A: 46% (active)

Q: How did the survival turn out when `Cc1ccc(-c2nc3ccccc3n3c(-c4ccccc4)c4c(=O)n(C)c(=O)n(C)c4c23)cc1` was run?
A: 97% (inactive)

Q: `CC(=O)N1CCc2cc(Br)cc(S(=O)(=O)CCC(=O)N3CCN(c4cccc(C)c4C)CC3)c21` was tested. Which survival did it give?
A: 45% (active)

Q: With `O=C(NCCc1ccccc1)c1ccc2c(c1)N(Cc1ccc(Cl)cc1)C(=O)CS2` as the compound, how does the survival read?
A: 144% (inactive)

Q: For `Cn1c(SCc2ccc(F)cc2)nc2ccc(C(=O)NCc3cccc(Cl)c3)cc21`, which survival is on record?
A: 56% (active)

Q: How did the survival turn out when `Cc1ccc(Cl)cc1NC(=O)/C(C#N)=C\c1cn(Cc2ccc(F)cc2)c2ccccc12` was run?
A: 98% (inactive)

Q: For `COc1ccc(-c2nc(C(N)=O)c3c(n2)n(-c2ccccc2OC)c(=O)n3C)c(OC)c1`, which survival is on record?
A: 82% (inactive)

Q: Which survival does the source give for `Cc1cccc(NC(=O)C2CCCN(S(=O)(=O)c3c(C)noc3/C=C/N(C)C)C2)c1C` (stereo unspecified) here?
A: 84% (inactive)

Q: `CN(C)c1ccc(Nc2ncnc3sc4c(c23)CCCC4)cc1` was tested. Which survival did it give?
A: 106% (inactive)

Q: Which survival does the source give for `Cn1nnc(C(O)CNCc2ccc(F)cc2)n1` (stereo unspecified) here?
A: 105% (inactive)

Q: `Cc1cccc(Cn2cccc2CNS(=O)(=O)c2ccc(Br)cc2)c1` was tested. Which survival did it give?
A: 76% (inactive)

Q: How did the survival turn out when `Cc1ccc(-c2ccc(CCC(=O)O)n2-c2cccc(O)c2)cc1` was run?
A: 68% (inactive)

Q: How did the survival turn out when `C=CCNCc1cccn1-c1ccccc1` was run?
A: 76% (inactive)

Q: `COCCCNC(=O)CS(=O)Cc1nc(-c2cccc(C)c2)oc1C` (stereo unspecified) was tested. Which survival did it give?
A: 90% (inactive)

Q: How did the survival turn out when `CCc1cccc(NC(=O)c2ccc(CN3C(=O)C(C)=C(c4ccc(OC)cc4)S3(=O)=O)cc2)c1` was run?
A: 71% (inactive)

Q: Which survival does the source give for `CCOc1ccc(NC(=O)C(NS(=O)(=O)c2ccc3c(c2)CCN3C(C)=O)C(C)C)cc1` (stereo unspecified) here?
A: 124% (inactive)

Q: For `CC1=C(C(=O)Nc2ccccc2)C(c2ccccc2Cl)n2ncc(C(=O)Nc3cccc(C)c3)c2N1` (stereo unspecified), which survival is on record?
A: 88% (inactive)

Q: For `Cc1ccc2nc(-c3cccc(NC(=O)c4ccc(Br)o4)c3)oc2c1`, which survival is on record?
A: 15% (active)

Q: `CC(=O)c1cccc(NC(=O)Cn2cc(C(=O)c3cccc(Cl)c3)c(=O)c3ccc(C)nc32)c1` was tested. Which survival did it give?
A: 56% (inactive)

Q: With `CC(C)Nc1ccc(-c2nc(-c3ccco3)no2)cc1[N+](=O)[O-]` as the compound, how does the survival read?
A: 107% (inactive)

Q: For `O=C(CN1C(=O)C2CCCCN2c2ccc(C(=O)N3CCCC3)cc21)NCc1cccc(F)c1` (stereo unspecified), which survival is on record?
A: 66% (inactive)

Q: With `Cc1cc(C)c(S(=O)(=O)N2CCC(N3CCN(Cc4ccccc4)C(=O)C3=O)CC2)c(C)c1` as the compound, how does the survival read?
A: 68% (inactive)

Q: With `Cc1ccc(Cl)cc1NC(=O)CN1C(=O)COc2ccc(S(=O)(=O)N3CCOCC3)cc21` as the compound, how does the survival read?
A: 101% (inactive)

Q: `O=C(NCC1CCCO1)C1CC(c2ccccc2O)=NO1` (stereo unspecified) was tested. Which survival did it give?
A: 91% (inactive)

Q: `CCOc1cc(CNC(=O)C2COc3ccccc3C2)cc(OCC)c1OCC` (stereo unspecified) was tested. Which survival did it give?
A: 69% (inactive)

Q: With `COc1ccc(CNC(=O)CCc2nnc3n(C)c(=O)c4sccc4n23)cc1` as the compound, how does the survival read?
A: 180% (inactive)

Q: With `CCC(=O)N1c2ccc(S(=O)(=O)NCCc3ccccc3)cc2CC1C` (stereo unspecified) as the compound, how does the survival read?
A: 77% (inactive)

Q: `COc1ccc(CNC(=O)c2cnn(-c3ccc(OC)cc3)c2C2CCN(C(=O)OC(C)(C)C)CC2)cc1` was tested. Which survival did it give?
A: 74% (inactive)

Q: With `CCOc1ccc(C(=O)NCC(c2ccco2)S(=O)(=O)c2ccc(C)cc2)cc1` (stereo unspecified) as the compound, how does the survival read?
A: 88% (inactive)

Q: With `O=C(Nc1ccc2oc(-c3ccc(Br)cc3)nc2c1)c1cc2ccccc2o1` as the compound, how does the survival read?
A: 55% (inactive)

Q: With `Cc1ccc(NC(=O)CC(C)S(=O)(=O)c2ccc3c(c2)NC(=O)CO3)cc1C` (stereo unspecified) as the compound, how does the survival read?
A: 85% (inactive)

Q: How did the survival turn out when `O=C(COc1ccccc1)Nc1nnc(S(=O)(=O)N2CCCC2)s1` was run?
A: 39% (active)

Q: How did the survival turn out when `CCOc1ccccc1N(CC)C(=O)c1cc2c(=O)n(CC)c3ccccc3c2s1` was run?
A: 121% (inactive)

Q: For `CCCN(CCC)CC(O)Cn1cc(/C=C/C(=O)c2ccc(OCC)cc2)c2ccccc21` (stereo unspecified), which survival is on record?
A: 11% (active)

Q: `COc1ccc2c(c1)-c1nc(NC(=O)c3cccc(Br)c3)sc1CC2` was tested. Which survival did it give?
A: 51% (inactive)

Q: For `CC(C)COC(=O)/C(C#N)=C\c1ccc(-c2ccccc2Cl)o1`, which survival is on record?
A: 67% (inactive)

Q: How did the survival turn out when `Cc1ccc(OCC(=O)OCc2cc(=O)n3nc(C4CCCCC4)sc3n2)cc1` was run?
A: 120% (inactive)

Q: How did the survival turn out when `CCCCn1c(CNC(=O)C23CC4CC(CC(C4)C2)C3)nnc1SCC(=O)Nc1ccccc1` was run?
A: 54% (inactive)

Q: `COC(=O)c1ccccc1NC(=O)c1cc2c(-c3ccc(OC)c(OC)c3)nn(C)c2s1` was tested. Which survival did it give?
A: 97% (inactive)

Q: How did the survival turn out when `CCCC(=O)C1=C(O)C(C(=O)OC)C(C)(C)CC1=N` (stereo unspecified) was run?
A: 95% (inactive)

Q: Which survival does the source give for `COc1cc(NC(=O)CN(C)S(=O)(=O)c2ccc3c(c2)CCCC(=O)N3)cc(OC)c1OC` here?
A: 70% (inactive)

Q: `CCc1ccc(CNC(=O)CN2C(=O)C3CCCCN3c3ccc(C(=O)N4CCCC4)cc32)cc1` (stereo unspecified) was tested. Which survival did it give?
A: 75% (inactive)

Q: Which survival does the source give for `Cc1cccc(C(=O)NCC(c2cccs2)S(=O)(=O)c2cccs2)c1` (stereo unspecified) here?
A: 81% (inactive)

Q: For `Cc1nc(CC(=O)Nc2cc(Cl)ccc2C)cs1`, which survival is on record?
A: 45% (active)

Q: With `Cc1ccc(CNC(=O)COCc2cc(-c3ccc4c(c3)OCO4)on2)cc1` as the compound, how does the survival read?
A: 75% (inactive)

Q: With `O=C(CCC(=O)N1CC2CCCN2c2ccccc21)NCc1ccccc1Cl` (stereo unspecified) as the compound, how does the survival read?
A: 69% (inactive)

Q: For `COc1ccc(NC(=O)CN2CCN(Cc3ccccc3Cl)S2(=O)=O)cc1Cl`, which survival is on record?
A: 41% (inactive)

Q: How did the survival turn out when `Cc1ccc(C2=CC(c3c(F)cccc3Cl)n3ncnc3N2)cc1C` (stereo unspecified) was run?
A: 64% (inactive)

Q: How did the survival turn out when `COc1ccc(S(=O)(=O)Nc2cc(-c3cn4cccc(C)c4n3)ccc2C)cc1C` was run?
A: 53% (active)

Q: `CCOC(=O)N1CCC(NC(=O)c2cnn(-c3cccc(Cl)c3C)c2C2CCN(C(=O)OC(C)(C)C)CC2)CC1` was tested. Which survival did it give?
A: 20% (active)

Q: With `Cc1cc(C)c(C#N)c(S(C)(=O)=O)n1` as the compound, how does the survival read?
A: 106% (inactive)

Q: With `CCCCN(CC)C(=O)CCCn1c(=O)c2cccn2c2ccccc21` as the compound, how does the survival read?
A: 49% (active)

Q: With `Cc1ccc(C)c(N2CCN(C(=O)c3cc(C)nc4c3c(C)nn4-c3cccc(F)c3)CC2)c1` as the compound, how does the survival read?
A: 8% (active)

Q: Which survival does the source give for `O=C(Nc1ccccc1C(=O)OCc1cc(=O)n2c3c(sc2n1)CCCC3)c1cccc(Cl)c1` here?
A: 69% (inactive)
